Screens from PubChem.
A selection: hits, their analogues and other compounds. The true share with any hit is near 10%.
FLuc inh-1: Photinus pyralis luciferase inhibition | P08659 | purified P. pyralis luciferase, luminescence, biochemical | Potency, µM (series often up to 115 µM), most hits filed as inhibitors | actives 2.5% (n = 76,000); further: nearly all actives have a fitted effect of over 65% in size
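Cell-free enzyme assay, 10nM P. pyralis luciferase, luciferin and ATP each at 10uM. Inhibition profiled over a 6-point titration, read as luminescence.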
HEK293 tox: kills HEK 293 cells | HEK 293 viability, ATP luminescence (CellTiter-Glo), 48-72 h | Potency, µM (highest dose often 115 µM), hits mostly inhibitors | actives 6.6% (n = 94,000); further: nearly all actives have a fitted effect of over 60% in size
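Pintool-delivered compounds were incubated with HEK 293 cells (250 cells/well) at 37 degree Celsius for 48 or 72 hr. ATP-dependent luminescence (CellTiter-Glo) then reported remaining viable cells.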
GPT2 inhibitor: GPT2 alanine aminotransferase inhibition | Recombinant GPT2, coupled pyruvate oxidase/HRP Amplex Red fluorescence | Potency, µM (highest dose often 57.7 µM), actives largely listed as inhibitors | actives 0.25% (n = 100,000); further: nearly all actives have a fitted effect of over 60% in size
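Recombinant GPT2 (10ng/uL) with 250uM a-KG and 2mM L-alanine, 30 min at room temperature, in HEPES pH 7.5 buffer. Pyruvate detected by pyruvate oxidase/HRP/Amplex Red fluorescence after 30 min in the dark; AOA (50uM) as positive control.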
3T3 cytotox: NIH 3T3 cell cytotoxicity. NIH 3T3 viability, CellTiter-Glo ATP luminescence, 48-72 h. Potency, µM (top dose mostly 96.7 µM), most hits filed as inhibitors. actives 4.3% (n = 94,000); further: nearly all actives have a fitted effect of over 55% in size
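Mouse fibroblast NIH 3T3 cells, 400 per well, received compound via pintool and were incubated for 48 or 72 hr prior to CellTiter-Glo ATP luminescence measurement.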
hNpr1 antagonist: blocks ANP-stimulated signaling of human Npr1 receptor. HEK293 hNpr1 GloSensor cGMP, ANP-stimulated luminescence. P16066. actives 1.6% (n = 76,000). Potency, µM (top dose mostly 46.3 µM), most hits filed as inhibitors; calls by dose curve; further: nearly all actives have a fitted effect of over 60% in size
Target sequence (P16066 whole entry, looked up): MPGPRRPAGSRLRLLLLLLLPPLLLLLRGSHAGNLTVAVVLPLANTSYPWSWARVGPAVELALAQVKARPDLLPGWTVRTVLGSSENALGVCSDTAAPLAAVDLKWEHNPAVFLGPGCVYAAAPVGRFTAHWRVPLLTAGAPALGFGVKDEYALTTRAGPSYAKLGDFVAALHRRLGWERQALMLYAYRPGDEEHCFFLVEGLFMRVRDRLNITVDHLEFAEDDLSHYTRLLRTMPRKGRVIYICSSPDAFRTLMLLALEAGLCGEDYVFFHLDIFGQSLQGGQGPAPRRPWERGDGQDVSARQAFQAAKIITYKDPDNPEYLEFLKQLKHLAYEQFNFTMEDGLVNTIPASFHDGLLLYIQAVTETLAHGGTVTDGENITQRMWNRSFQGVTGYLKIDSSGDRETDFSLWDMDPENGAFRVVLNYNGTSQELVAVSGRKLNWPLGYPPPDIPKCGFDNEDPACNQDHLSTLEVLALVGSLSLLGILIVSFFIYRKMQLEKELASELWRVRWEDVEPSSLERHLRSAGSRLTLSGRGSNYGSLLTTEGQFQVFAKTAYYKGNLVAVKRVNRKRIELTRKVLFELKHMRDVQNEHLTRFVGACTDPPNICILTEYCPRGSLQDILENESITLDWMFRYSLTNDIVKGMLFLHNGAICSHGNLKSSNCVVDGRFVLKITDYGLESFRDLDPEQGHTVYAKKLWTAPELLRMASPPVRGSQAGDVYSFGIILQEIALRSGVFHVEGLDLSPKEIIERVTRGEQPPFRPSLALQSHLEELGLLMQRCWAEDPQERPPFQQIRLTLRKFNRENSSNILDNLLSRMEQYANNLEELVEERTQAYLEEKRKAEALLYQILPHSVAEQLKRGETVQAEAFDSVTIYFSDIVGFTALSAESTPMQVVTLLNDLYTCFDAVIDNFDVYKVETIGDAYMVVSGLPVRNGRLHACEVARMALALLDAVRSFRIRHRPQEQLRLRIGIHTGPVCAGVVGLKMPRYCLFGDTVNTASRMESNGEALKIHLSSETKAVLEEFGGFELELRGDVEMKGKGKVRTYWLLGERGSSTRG
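HEK293 cells stably expressing human Npr1 and cGMP GloSensor pGS-40F, loaded 2 h with 2% GloSensor reagent, given compound 30 min at room temperature. Luminescence read before and 20 min after 0.1 nM hNppA.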
FLuc SDR no ATP: firefly luciferase binding stabilization, ATP absent | Purified FLuc-C-HiBiT, Nano-Glo HiBiT luminescence, no ATP | shares compounds with FLuc inh-1 | Potency, µM (titrated, usually from 32.7 µM), most hits filed as activators | actives 7.8% (n = 1,300); further: nearly all actives have a fitted effect of over 55% in size
FLuc SDR ATP: binders stabilizing firefly luciferase, plus ATP; shares compounds with FLuc inh-1; purified FLuc-C-HiBiT + ATP, HiBiT complementation luminescence; Potency, µM (doses to about 32.7 µM), actives largely listed as activators; actives 8.7% (n = 1,300); AID 1963319;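 further: signal reports ligand binding via conformational change of the enzyme rather than luciferase catalysis; nearly all actives have a fitted effect of over 55% in size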
FLuc inh-2: blocks firefly luciferase enzymatic activity; shares compounds with FLuc inh-1; Potency, µM (titrated, usually from 32.7 µM), usual class: inhibitors; AID 1963320; purified FLuc-C-HiBiT enzyme, luciferin luminescence; actives 42% (n = 1,300); further: nearly all actives have a fitted effect of over 70% in size
A number is an active result; n = inactive; u = inconclusive; x = no result shown. Unless noted, the call rests on the fitted dose curve; in most records, active means well fitted curve in the direction sought with a large enough effect; inconclusive means small, poorly fitted or top-dose-only effect, or another doubt; inactive means no such curve, though single readings can be large; an effect the other way counts as inactive or inconclusive.

SMILES | FLuc inh-1 | HEK293 tox | GPT2 inhibitor | 3T3 cytotox | hNpr1 antagonist | FLuc SDR no ATP | FLuc SDR ATP | FLuc inh-2
COCCN1CCC2(C1)CN(C)c1ccc(C(=O)Nc3ccccc3)cc12 (centres undefined) | 0.63µM | 79µM | n | u | 6.3µM | 4µM | u | 1.1µM
Cc1ccc(CNC(=O)c2ccc3c(c2)CN(Cc2cnn(C)c2C)CCO3)cc1 | n | u | n | n | u | n | n | n
CN(C)c1nccnc1OC1CCN(C(=O)CCc2ccccc2)C1 (centres undefined) | n | u | n | u | n | x | x | x
O=C1NCC2(CCCN(C(=O)c3cnc4c(O)cccn4c3=O)C2)O1 (centres undefined) | n | u | n | n | n | x | x | x
O=C(Nc1ccc2oc(-c3ccccc3F)nc2c1)c1ccccc1Cl | x | x | x | x | x | n | n | u
O=C(O)c1cccc(-c2noc(-c3cccc([N+](=O)[O-])c3)n2)c1 | x | x | x | x | x | 11.1µM | 0.0079µM | 0.007µM
CN(Cc1ccccc1)C(=O)c1cccc2c1CCN2C(=O)Nc1ccccc1 | 0.79µM | u | n | u | 8.9µM | n | 0.39µM | 0.28µM
O=C(O)c1ccc(CN2CCOC[C@H]2c2ncc(-c3ccc(Cl)s3)[nH]2)cc1 | n | n | n | n | n | x | x | x
CS(=O)(=O)N1CCC(C2CCN(C(=O)Cc3cccc(F)c3)C2)CC1 (centres undefined) | n | n | n | n | n | x | x | x
Cc1ccc(C2Cn3nnc(C(=O)N4CCC(C(=O)NCCN5CCCC5)CC4)c3CO2)cc1 (centres undefined) | 13µM | n | n | n | n | n | u | u
O=C(O)COCC(=O)N[C@H]1CCN2C(=O)c3cc(/C=C/c4ccccc4)ccc3NC(=O)[C@H]12 | 7.9µM | n | n | n | n | n | u | u
COc1cccc(C(=O)Nc2ccc(-c3nc4ccccc4s3)cc2Cl)c1 | x | x | x | x | x | n | n | n
COCC(=O)N1CCC(C(NC(=O)c2ccccc2)C(=O)N2CCCCC2)CC1 (centres undefined) | n | n | n | n | n | x | x | x
O=C(O)c1cccc(-c2noc(-c3ccccc3Cl)n2)c1 | x | x | x | x | x | 2.79µM | 0.0062µM | 0.0035µM
Cc1ccc(C2Cn3nnc(C(=O)N4CCC(C(=O)NCCc5cccs5)CC4)c3CO2)cc1 (centres undefined) | 10µM | n | n | n | n | n | u | u
O=C(N1C[C@@H](CO)[C@H](c2ccncc2)C1)C1(c2ccccc2)CCCC1 | n | n | n | n | n | x | x | x
COc1ccc(NC(=O)N[C@@H]2C=C[C@@H](c3c(C)nn(-c4ccc(C(C)C)cc4)c3C)C2)cc1 | 7.94µM | u | n | u | n | n | n | n
Cc1c(-c2ccccc2F)[nH]c2ccc(CNC(=O)CCC3=NNC(=O)CC3)cc12 | u | u | n | u | n | x | x | x
N#Cc1ccc(CN2CC[C@@H]3C(=O)NCCCCCCN(Cc4ccncc4)[C@@H]3C2)cc1 | n | n | n | n | n | x | x | x
O=C(O)c1cccc(-c2noc(-c3cccc(F)c3)n2)c1 | x | x | x | x | x | u | 0.007µM | 0.007µM
COc1ccc(/C=C/c2ccc3c(c2)C(=O)N2CC[C@H](NC(=O)CCC(=O)O)[C@H]2C(=O)N3)cc1 | 6.3µM | n | n | n | n | u | u | u
Clc1ccc(OCc2nc3ccccc3n2Cc2ccccc2)c(Cl)c1 | x | x | x | x | x | n | n | u
O=C(Nc1ccc(-c2nnc3n2CCCC3)cc1)c1cc(-c2ccccc2)n[nH]1 | n | n | n | n | n | x | x | x
COc1cc(CNC2CCCCC2)ccc1OCC(O)CN1CCSCC1 (centres undefined) | n | n | n | n | n | x | x | x
O=C(N[C@H]1CCN2C(=O)c3cc(/C=C/c4ccc(O)cc4)ccc3NC(=O)[C@H]12)c1cnccn1 | 13µM | u | n | n | n | n | n | n
SMILES | FLuc inh-1 | HEK293 tox | GPT2 inhibitor | 3T3 cytotox | hNpr1 antagonist | FLuc SDR no ATP | FLuc SDR ATP | FLuc inh-2
O=C1CCN(C(=O)C2CCN(C(=O)c3cccnc3)CC2)CCCCCCN1 | n | n | n | n | n | x | x | x
CN(C)c1ccc(-c2nc3ccccn3c2Nc2ccc3c(c2)OCCO3)cc1 | x | x | x | x | x | n | n | 11.1µM
COc1ccc(OCc2cc(C(=O)N3C[C@H]4CC[C@H]3C4)n[nH]2)c(Cl)c1 | 8.91µM | u | n | u | n | n | n | n
CCc1ccc(CNC(=O)C2(c3ccc(NC(=O)C(C)C)cc3)CCC2)cc1 | n | u | n | n | n | x | x | x
COc1ccc(-c2cc3c(=O)n(CCNC(=O)Cc4cccs4)ccn3n2)cc1 | 8.9µM | u | n | u | n | u | u | u
Cc1ccc(Nc2ccnc(N3CCC(C(=O)N4CCCC4)CC3)n2)cc1 | x | u | n | u | x | x | x | x
Cc1noc(C)c1[S+](=O)([O-])N1CCn2c(nn(-c3ccc(C(F)(F)F)cc3)c2=O)C1 | n | u | n | n | n | x | x | x
COC(=O)c1ccc2nc(CO[C@H]3CN(Cc4ccccc4C)C[C@H]3F)[nH]c2c1 | u | u | u | u | n | x | x | x
O=C(C1CCC1)N1CCC(Oc2cccc(F)c2)C1 (centres undefined) | n | n | n | n | n | x | x | x
COc1ccc(C(=O)Oc2ccc(C(c3c(C)[nH][nH]c3=O)c3c(C)[nH][nH]c3=O)cc2)cc1 | x | x | x | x | x | n | n | u
Cc1ccc(-c2c(C(=O)NCc3ccccc3)nc3sccn23)cc1 | x | n | n | n | x | x | x | x
O=C(c1ccc(Cl)cc1)N1CCC(N2CCCNC2=O)CC1 | x | n | n | n | x | x | x | x
CC(=O)N1CCC2(CC1)CCN(Cc1cccs1)c1ccccc1O2 | n | u | n | n | n | x | x | x
Cc1nn(-c2cccc(Br)c2)c(C)c1[C@@H]1C=C[C@@H](NC(=O)CC(C)(C)CC(=O)O)C1 | u | u | n | u | n | n | n | n
Cc1ccc(NC(=O)c2ccc3snnc3c2)cc1C | x | x | x | x | x | n | u | u
COCCNC(=O)C1CCN(C(=O)c2nnn3c2COC(c2ccc(C)cc2)C3)CC1 (centres undefined) | 5.6µM | n | n | n | n | n | u | u
O=C(c1ccccn1)N1CCC(Oc2ccc(-c3noc(-c4ccccc4)n3)cc2)C1 (centres undefined) | 11.2µM | 22.4µM | n | u | n | n | n | u
COc1ccccc1-c1nc2cc(NC(=O)c3ccccc3Cl)ccc2o1 | x | x | x | x | x | n | n | u
